Assay results from the supplement of paper PMC10849652.
The full data set covers some 7,900 targets. This sample favours those with a hit. About 0.6% of all pairs of compound and target were hits. Values without a mark were called inactive.

These compounds were tested against ZNF511 isoform 1 (UniProt Q8NB15) (assay: log2 fold change, soluble protein after heating vs DMSO (PISA); higher = thermal stabilisation; K562 cells, 10 uM, 30 min; active = over 0.2 and 3.5 SD of the protein, either way, in both replicates (recomputed)).
Chain of ZNF511 isoform 1 (Q8NB15 whole entry, looked up, canonical isoform): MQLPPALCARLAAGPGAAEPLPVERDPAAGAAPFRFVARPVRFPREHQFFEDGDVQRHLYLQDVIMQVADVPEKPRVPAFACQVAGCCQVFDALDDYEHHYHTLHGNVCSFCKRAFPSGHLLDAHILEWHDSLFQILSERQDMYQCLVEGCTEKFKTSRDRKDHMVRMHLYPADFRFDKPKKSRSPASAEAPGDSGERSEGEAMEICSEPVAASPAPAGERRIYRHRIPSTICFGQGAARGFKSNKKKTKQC
Outline: (§1)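 K562 cells (2×10^6 cells/mL) were treated with 10 μM compound for 30 min, and aliquots were heated for 3 min over 48°C-58°C. Pooled aliquots were extracted in PBS with 0.5% NP-40 at 4°C, and the supernatant after 21,000xg for 90 min was measured by TMTpro 16plex LC-MS/MS with channel sums equalised. Reported thermal stability, relative to control samples and from duplicates, is a log2 fold change.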
Compound `Cn1cc(-c2ccc3nnc(C(F)(F)c4ccc5ncccc5c4)n3n2)cn1` has a log2 fold change of -0.132. For `CC(C)(C)Cn1c(N)nc2ccc(-c3[nH]c(C(C)(C)C)nc3-c3ccc(F)cc3)nc21` [ralimetinib], the log2 fold change was 0.074. For `Cc1ccc(C(=O)N(CCCN)[C@@H](c2nc3cc(Cl)ccc3c(=O)n2Cc2ccccc2)C(C)C)cc1` [ispinesib], the log2 fold change was 0.296. Work on `CC[C@@H]1C(=O)N(C)c2cnc(Nc3ccc(C(=O)N[C@H]4CC[C@H](N5CCN(CC6CC6)CC5)CC4)cc3OC)nc2N1C(C)C` [volasertib] yielded a log2 fold change of 0.007. `CS(=O)(=O)CCNCc1ccc(-c2ccc3ncnc(Nc4ccc(OCc5cccc(F)c5)c(Cl)c4)c3c2)o1` [lapatinib] gave a log2 fold change of -0.085. Compound `CC(C)C[C@@H](C=O)NC(=O)[C@H](CC(C)C)NC(=O)[C@H](CC(C)C)NC(=O)OCc1ccccc1` has a log2 fold change of 0.195. In the case of `C=CC(=O)N1CCC[C@@H](n2nc(-c3ccc(Oc4ccccc4)cc3)c3c(N)ncnc32)C1` [ibrutinib], the log2 fold change is reported as 0.047. In the case of `CN(C)CC(=O)Nc1ccc2[nH]c(=O)c3ccccc3c2c1`, the log2 fold change is reported as 0.068. `NCC(=O)Nc1ccc(-n2nc(C(F)(F)F)cc2-c2ccc3c(ccc4ccccc43)c2)cc1` was tested, and the log2 fold change was -0.005. `O=C(Nc1cccc(Nc2ncc(Br)c(NCCc3cnc[nH]3)n2)c1)N1CCCC1` gave a log2 fold change of 0.072. Work on `Oc1cc(-c2nc(-c3ccccc3)[nH]c2-c2ccncc2)ccc1Cl` yielded a log2 fold change of 0.018. With `CN1CCc2c(c3ccccc3n2Cc2ccc(C(=O)NO)cc2)C1` [Tubastatin A] the log2 fold change was -0.089. With `COc1cc2nc(-c3cc(F)ccc3O)nc(N[C@@H]3CNC[C@H]3C(C)(C)O)c2cc1OC` the log2 fold change was -0.013.

These compounds were tested against ZNF512 (UniProt Q96ME7) in the same assay as above.
Chain of ZNF512 (Q96ME7 whole entry, looked up): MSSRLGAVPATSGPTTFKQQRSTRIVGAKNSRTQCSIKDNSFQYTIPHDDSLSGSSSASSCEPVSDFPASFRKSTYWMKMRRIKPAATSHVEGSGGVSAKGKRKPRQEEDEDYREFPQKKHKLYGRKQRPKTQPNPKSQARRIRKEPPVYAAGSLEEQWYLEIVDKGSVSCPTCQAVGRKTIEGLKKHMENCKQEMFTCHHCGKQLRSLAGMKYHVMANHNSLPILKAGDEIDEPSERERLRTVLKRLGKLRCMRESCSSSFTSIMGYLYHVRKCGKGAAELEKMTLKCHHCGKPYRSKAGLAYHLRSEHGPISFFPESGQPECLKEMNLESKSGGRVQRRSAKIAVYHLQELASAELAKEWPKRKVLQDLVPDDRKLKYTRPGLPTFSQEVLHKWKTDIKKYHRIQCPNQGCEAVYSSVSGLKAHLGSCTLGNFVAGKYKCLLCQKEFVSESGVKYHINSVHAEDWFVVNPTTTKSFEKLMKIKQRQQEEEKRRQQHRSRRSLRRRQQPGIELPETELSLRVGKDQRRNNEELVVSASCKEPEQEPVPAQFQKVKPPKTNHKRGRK
Outline: as §1
In the case of `CC(C)c1cnn2c(NCc3ccccc3)cc(NCCCCCCN)nc12`, the log2 fold change is reported as 0.321. `CNC(=O)c1ccccc1Nc1nc(Nc2ccc(N3CCOCC3)cc2OC)ncc1Cl` gave a log2 fold change of 0.151. `C#Cc1cccc(Nc2ncnc3cc(OCCOC)c(OCCOC)cc23)c1` [erlotinib] was tested, and the log2 fold change was -0.048. `CCn1c(C(=O)N(C2CC2)C2CC2)cc2c3c(ncn3C)c(Nc3cc(C)n(C)n3)nc21` gave a log2 fold change of 0.128. For `NC(=O)c1ccc2nc(-c3ccc(Oc4ccc(Cl)cc4)cc3)[nH]c2c1`, the log2 fold change was -0.014.

The compounds below were run against ZNF579 (UniProt Q8NAF0) in the same assay as above.
Chain of ZNF579 (Q8NAF0 whole entry, looked up): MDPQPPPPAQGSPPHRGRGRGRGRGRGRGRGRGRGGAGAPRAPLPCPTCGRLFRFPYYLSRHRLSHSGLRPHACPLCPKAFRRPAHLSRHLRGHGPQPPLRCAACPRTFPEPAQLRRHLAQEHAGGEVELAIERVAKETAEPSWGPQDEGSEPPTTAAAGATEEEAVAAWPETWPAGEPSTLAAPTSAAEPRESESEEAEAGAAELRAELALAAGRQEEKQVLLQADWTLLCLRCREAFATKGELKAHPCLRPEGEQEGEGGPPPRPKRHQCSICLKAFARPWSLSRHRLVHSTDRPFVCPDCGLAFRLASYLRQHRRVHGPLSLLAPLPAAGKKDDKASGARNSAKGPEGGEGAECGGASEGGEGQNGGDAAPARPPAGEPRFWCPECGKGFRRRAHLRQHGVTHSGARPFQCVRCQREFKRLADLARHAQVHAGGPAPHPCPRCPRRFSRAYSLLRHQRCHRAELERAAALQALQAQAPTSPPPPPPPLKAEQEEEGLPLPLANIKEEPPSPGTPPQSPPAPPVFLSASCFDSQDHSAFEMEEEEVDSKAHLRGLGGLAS
Outline: as §1
`Cc1ccc(NC(=O)c2ccc(CN3CC[C@H](N(C)C)C3)c(C(F)(F)F)c2)cc1Nc1nccc(-c2cncnc2)n1` [bafetinib] gave a log2 fold change of 0.107. `CNC(=O)c1ccc(Nc2ncc(C(F)(F)F)c(NCc3nccnc3N(C)S(C)(=O)=O)n2)cc1` [defactinib] gave a log2 fold change of 0.019. With `CCCS(=O)(=O)Nc1ccc(F)c(C(=O)c2c[nH]c3ncc(Cl)cc23)c1F` the log2 fold change was -0.085. `Cc1ccc(NC(=O)c2cccc(N(C)C)c2)cc1NC(=O)c1ccc(O)cc1` was tested, and the log2 fold change was -0.183. Work on `CCN(CCCOc1ccc2c(Nc3cc(CC(=O)Nc4cccc(F)c4)[nH]n3)ncnc2c1)CCOP(=O)(O)O` [barasertib] yielded a log2 fold change of 0.037. `Cc1ccc2c(=O)c3ccccc3n(CCCN)c2c1C` was tested, and the log2 fold change was -0.168. Compound `COC(=O)[C@H](CCSC)NC(=O)c1ccc(NC[C@@H](N)CS)cc1-c1ccccc1` has a log2 fold change of -0.012. Compound `CCCS(=O)(=O)Nc1ccc(F)c(C(=O)c2c[nH]c3ncc(-c4ccc(Cl)cc4)cc23)c1F` [vemurafenib] has a log2 fold change of -0.157. Compound `O=C1NC(=O)/C(=C\c2ccc3nccnc3c2)S1` has a log2 fold change of -0.07. For `CC(C)c1cnn2c(NCc3ccccc3)cc(NCCCCCCN)nc12`, the log2 fold change was 0.054. For `Cn1cncc1[C@@](N)(c1ccc(Cl)cc1)c1ccc2c(c1)c(-c1cccc(Cl)c1)cc(=O)n2C` [tipifarnib], the log2 fold change was 0. Work on `Cc1ccc(Sc2cncc3sc(C(N)=O)cc23)cc1` yielded a log2 fold change of -0.07. `CNC(=O)c1ccccc1Nc1nc(Nc2ccc(N3CCOCC3)cc2OC)ncc1Cl` gave a log2 fold change of -0.019. For `CN(CCOc1ccc(C[C@@H]2SC(=O)NC2=O)cc1)c1ccccn1` (racemic) [rosiglitazone], the log2 fold change was -0.021. `Cn1cc(-c2ccc3nnc(C(F)(F)c4ccc5ncccc5c4)n3n2)cn1` gave a log2 fold change of 0.002. With `CC(C)(C)Cn1c(N)nc2ccc(-c3[nH]c(C(C)(C)C)nc3-c3ccc(F)cc3)nc21` [ralimetinib] the log2 fold change was 0.032. In the case of `Cc1ccc(C(=O)N(CCCN)[C@@H](c2nc3cc(Cl)ccc3c(=O)n2Cc2ccccc2)C(C)C)cc1` [ispinesib], the log2 fold change is reported as 0.029. `CC[C@@H]1C(=O)N(C)c2cnc(Nc3ccc(C(=O)N[C@H]4CC[C@H](N5CCN(CC6CC6)CC5)CC4)cc3OC)nc2N1C(C)C` [volasertib] was tested, and the log2 fold change was 0.098. Compound `CS(=O)(=O)CCNCc1ccc(-c2ccc3ncnc(Nc4ccc(OCc5cccc(F)c5)c(Cl)c4)c3c2)o1` [lapatinib] has a log2 fold change of 0.05. Work on `C#Cc1cccc(Nc2ncnc3cc(OCCOC)c(OCCOC)cc23)c1` [erlotinib] yielded a log2 fold change of -0.056. For `CCn1c(C(=O)N(C2CC2)C2CC2)cc2c3c(ncn3C)c(Nc3cc(C)n(C)n3)nc21`, the log2 fold change was 0.002. `NC(=O)c1ccc2nc(-c3ccc(Oc4ccc(Cl)cc4)cc3)[nH]c2c1` was tested, and the log2 fold change was 0.042. `CC(C)C[C@@H](C=O)NC(=O)[C@H](CC(C)C)NC(=O)[C@H](CC(C)C)NC(=O)OCc1ccccc1` was tested, and the log2 fold change was -0.271. `C=CC(=O)N1CCC[C@@H](n2nc(-c3ccc(Oc4ccccc4)cc3)c3c(N)ncnc32)C1` [ibrutinib] showed a log2 fold change of -0.024. `CN(C)CC(=O)Nc1ccc2[nH]c(=O)c3ccccc3c2c1` showed a log2 fold change of -0.026. With `NCC(=O)Nc1ccc(-n2nc(C(F)(F)F)cc2-c2ccc3c(ccc4ccccc43)c2)cc1` the log2 fold change was 0.085. With `O=C(Nc1cccc(Nc2ncc(Br)c(NCCc3cnc[nH]3)n2)c1)N1CCCC1` the log2 fold change was -0.377 (active). Compound `Oc1cc(-c2nc(-c3ccccc3)[nH]c2-c2ccncc2)ccc1Cl` has a log2 fold change of -0.025. For `CN1CCc2c(c3ccccc3n2Cc2ccc(C(=O)NO)cc2)C1` [Tubastatin A], the log2 fold change was 0.095. Work on `COc1cc2nc(-c3cc(F)ccc3O)nc(N[C@@H]3CNC[C@H]3C(C)(C)O)c2cc1OC` yielded a log2 fold change of 0.042.
